Holding throughout (experiment): glycan array binding signal (z-score within array); higher = stronger binding
Details in all cases: glycan notation: IUPAC condensed, linker removed

Test [1] addresses Fuc(a1-2)Gal(b1-3)GlcNAc6S. In short, it runs like this:
(§1)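 The binding signal is a Z-score computed within each array and averaged over linkers. Arrays of the same protein sequence at different concentrations or buffers were also averaged together. Data originate from 3228 arrays in the Consortium for Functional Glycomics database, kept only where the protein sequence was available.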

The target in test [2] is Fuc(a1-2)Gal(b1-4)GlcNAc(b1-3)Gal(b1-4)GlcNAc(b1-2)Man(a1-3)[Fuc(a1-2)Gal(b1-4)GlcNAc(b1-3)Gal(b1-4)GlcNAc(b1-2)Man(a1-6)]Man(b1-4)GlcNAc(b1-4)GlcNAc. In short, it runs like this: as §1
The target in test [3] is Fuc(a1-2)Gal(b1-4)[Fuc(a1-3)]GlcNAc(b1-2)[Fuc(a1-2)Gal(b1-4)[Fuc(a1-3)]GlcNAc(b1-4)]Man(a1-3)[Fuc(a1-2)Gal(b1-4)[Fuc(a1-3)]GlcNAc(b1-2)Man(a1-6)]Man(b1-4)GlcNAc(b1-4)GlcNAc. In short, it runs like this:
as §1

The target of test [4] is Fuc(a1-2)[Gal(a1-3)]Gal(b1-3)GlcNAc. In outline:
as §1

Test [5] addresses Fuc(a1-2)[Gal(a1-3)]Gal(b1-4)GlcNAc(b1-2)Man. In short, it runs like this: as §1
Test [6] addresses Fuc(a1-2)[Gal(a1-3)]Gal(b1-4)GlcNAc(b1-6)GalNAc. In short, it runs like this: as §1
The target of test [7] is Fuc(a1-2)[GalNAc(a1-3)]Gal(b1-4)GlcNAc(b1-2)Man(a1-3)[Fuc(a1-2)[GalNAc(a1-3)]Gal(b1-4)GlcNAc(b1-2)Man(a1-6)]Man(b1-4)GlcNAc(b1-4)GlcNAc. In short, it runs like this: as §1
In test [8] the target is Fuc(a1-2)[GalNAc(a1-3)]Gal(b1-4)GlcNAc(b1-6)GalNAc. In short, it runs like this:
as §1

Another test concerns the target Gal(a1-3)Gal(b1-3)GlcNAc. In outline:
as §1

Test [9] deals with Gal(a1-3)Gal(b1-3)GlcNAc(b1-2)Man(a1-3)[Gal(a1-3)Gal(b1-3)GlcNAc(b1-2)Man(a1-6)]Man(b1-4)GlcNAc(b1-4)GlcNAc. In short, it runs like this: as §1
For test [10], the target named is Gal(a1-4)Gal(b1-4)GlcNAc(b1-3)Gal(b1-4)Glc. In short, it runs like this: as §1
The target of another test is Gal(b1-3)Gal(b1-4)GlcNAc. In short, it runs like this: as §1
Test [11] addresses Gal(b1-3)GlcNAc(a1-6)Gal(b1-4)GlcNAc. In short, it runs like this: as §1
For a further test, the target named is Gal(b1-3)GlcNAc6S. In outline:
as §1

Test [12] has as its target Gal(b1-3)[Neu5Ac(a2-6)]GlcNAc(b1-4)Gal(b1-4)Glc. In short, it runs like this: as §1
Test [13] deals with Gal(b1-4)GlcNAc(b1-2)[Gal(b1-4)GlcNAc(b1-6)]Man(a1-6)[Gal(b1-4)GlcNAc(b1-2)Man(a1-3)]Man(b1-4)GlcNAc(b1-4)GlcNAc. In outline: as §1
The target in the next test is Gal(b1-4)GlcNAc6P. In outline:
as §1

The target in test [14] is Gal3S(b1-3)[Fuc(a1-4)]GlcNAc. In outline:
as §1

The next test concerns the target Gal6S(b1-4)Glc. In outline:
as §1

In test [15] the target is GalNAc(b1-3)Gal(a1-4)Gal(b1-4)GlcNAc(b1-3)Gal(b1-4)Glc. In short, it runs like this: as §1
Another test concerns the target GalNAc(b1-3)GalNAc. In short, it runs like this: as §1
A further test has as its target GalNAc(b1-3)GlcNAc. In outline:
as §1

In test [16] the target is Man(a1-2)Man(a1-3)[Man(a1-2)Man(a1-6)]Man(a1-6)[Man(a1-2)Man(a1-2)Man(a1-3)]Man(b1-4)GlcNAc(b1-4)GlcNAc. In short, it runs like this: as §1
Test [17] has as its target Man(a1-3)[Man(a1-6)]Man(a1-6)[Man(a1-2)Man(a1-3)]Man(b1-4)GlcNAc(b1-4)GlcNAc. In outline: as §1

The source of these data is the supplement of paper PMC8728848.

The entries come from a sample that favours the strongest signals as a whole.

B1: SialidaseA (Arthrobacter ureafaciens) (protein)
chain: MRSNSTSAPSLVRRAATGVLTCAVSIGLLAGLGLPAQAAPTPPNSPTLPPGSFSETNLAADRTAANFFYRIPALTYLGNDVVLAAWDGRPGSAADAPNPNSIVQRRSTDGGKTWGPVQVIAAGHVADASGPRYGYSDPSYIYDAEANKVFAFFVYSKDQGFGGSQFGNDDADRNVISSAVIESSDAGVTWSQPRLITSVTKPGTSKTNPAAGDVRSNFASSGEGIQLKYGPHKGRLIQQYAGDVRQADGSNKIQAYSVYSDDHGVTWHKGANVGDRMDENKTVELSDGRVLLNSRDNANRGYRKVAVSTDGGATYGPVSQDTELPDPANNGAIARMFPNAAQGSADAKKLIFTNANSKTGRENVSARVSCDDGETWPGVRTIRSGFSAYSTVTRLADGKFGVLYEGNYTDNMPFATFDDAWLNYVCAPLAVPAVNIAPSATQEVPVTVTNQEATTLSGATATVYTPSGWSATTVPVPDVAPGASVTVTVALTAPADASGPRSLNAAFTTADGRVSQFTFTATTPVAPQVGLTITGSAPARDVAANPYQAGDVLGYTLNVKSTANVAANSVPLTGTFDSGFLPPAAPNCRYNNLAAGASYNCTTAKHTITAADMERGYFVPEATFSITSTTTPSLTKTVQFTGAAVALRDGLISADISGARTDVGRDLATRPYAAGELVPYAFTVKNTSPFVEQVVPTAGNFSPFLPAGAGNCRYLSLPAGQSYECATPRHAVTAEEVEQGFFVPDTTWEVSAAGQSTRTYRINGGEVDLLVRDAALSATVVAEWKDADGDRFASAGDPVTFTYTVGNAGNVALTGLEAPDAGISLPFLAPGDTATATREHVLTAADVAGGSLAASAFEATARNGSKEVTATAEGQPLELKVQPAQPSKEPELTVQDLEDQTPPFDLGTAFKYRTGQKVSLAGLEYGQWYYVYLNKTGYRLGWMFPTTGDTVEFILPPEVRNGRDDVVVLDKDGRRVSFDRLQVTPKGEKI
On to B1, for which the “glycan array binding signal (z-score)” value in test [1] is -0.849; in test [2], 1.3; in [3] it was 0.318; in [4], -0.478; in [5], -0.252; in test [6] it was -0.849. Further, the “glycan array binding signal (z-score)” value is -0.021 in test [7]; -0.733 in test [8]; -0.563 in the test with Gal(a1-3)Gal(b1-3)GlcNAc; 0.062 in [9]; -0.51 in [10]; -0.643 with Gal(b1-3)Gal(b1-4)GlcNAc. In addition, the “glycan array binding signal (z-score)” value is -0.544 in test [11]; -0.625 with Gal(b1-3)GlcNAc6S; 2.48 in test [12]; -0.46 in test [13]; -0.685 with Gal(b1-4)GlcNAc6P; -0.337 in test [14]. Besides, the “glycan array binding signal (z-score)” value is -0.719 with Gal6S(b1-4)Glc; -0.337 in test [15]; -0.689 with GalNAc(b1-3)GalNAc; -0.637 with GalNAc(b1-3)GlcNAc; -0.441 in test [16]; -0.172 in test [17].
